High-throughput results (PubChem)
Only some compounds are listed: those with a hit (about 12% of all), similar ones and a draw of the others.
AMA1-RON2 inh: AMA1-RON2 (P. falciparum) interaction inhibition; AlphaScreen AMA1-biotinylated RON2 peptide binding; Potency, µM (titrated, usually from 58.2 µM), actives largely listed as inhibitors; 360,000 compounds, 0.2% hits; AID 720542; further: nearly all actives have a fitted effect of over 45% in size
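AMA1 (3D7) with his tag at 25 nM final met compounds first, then biotinylated RON2 peptide at 25 nM; detection used donor plus acceptor beads, 10 µg/mL apiece, read by AlphaScreen after 30 min at room temperature.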
Pf growth 48h: inhibits P. falciparum growth in the first generation, 48 h; P. falciparum luciferase growth in erythrocytes, 48 h; Potency, µM (series often up to 28.7 µM), hits mostly inhibitors; 310,000 compounds, 5.9% hits; AID 504832
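Luciferase-expressing P. falciparum in infected erythrocytes (2% hematocrit, 0.1% parasitemia final) in RPMI 1640/0.5% Albumax were exposed to compound for 48 hours at 37 C, 5% CO2; growth read as luminescence.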
HCV inhibitor: HCV inhibition; Huh7.5.1 HCVcc-Cre infection, luciferase reporter, 44 h; Potency, µM (titrated, usually from 41.8 µM), hits mostly inhibitors; 340,000 compounds, 3.4% hits; AID 651820
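Reporter virus HCVcc-Cre (~0.5 moi) infects cells exposed to compound; seeding density 1,000 cells/well with 4 h settling beforehand. Luminescence, 15 sec read, taken 44 h post-infection following a 15 min RT substrate incubation.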
Pf growth 96h: P. falciparum growth inhibition at 96 hour, primary screen for plastid delayed-death inhibitors. 320,000 compounds, 6.9% hits. Potency, µM (highest dose often 28.7 µM), actives largely listed as inhibitors. P. falciparum luciferase reporter growth, 96 h
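Infected RBCs, 2% Hct / 0.05% parasitemia final; luciferase-reporter P. falciparum; cpd 96 h, 37 C, 5% CO2; luciferase detection reagent; luminescence.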
NS1 function inh: influenza NS1 inhibition | AID 2326 | 270,000 compounds, 0.4% hits | Potency, µM (series often up to 46.1 µM); calls by dose curve; further: actives are rising curves; nearly all actives have a fitted effect of over 50% in size
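Growth recovery, yeast-based: influenza A NS1 expressed in S. cerevisiae causes slow growth, and suppressors are detected by OD600. The parent strain without NS1 is used as positive control.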
SARS PLpro yeast: SARS-CoV PLP inhibition in yeast; S. cerevisiae expressing SARS-CoV PLpro, growth rescue; Potency, µM (series often up to 32.9 µM), actives largely listed as activators; 330,000 compounds, 0.19% hits; calls by dose curve; further: nearly all actives have a fitted effect of over 55% in size
Of the large screens only hits and unclear results are named; the others gave an inactive call. Unless noted, the call rests on the fitted dose curve; in most records, active means well fitted curve in the direction sought with a large enough effect; inconclusive means small, poorly fitted or top-dose-only effect, or another doubt; inactive means no such curve, though single readings can be large; an effect the other way counts as inactive or inconclusive.

CC(=O)NC(c1ccc2ccccc2c1)c1ccc2cccnc2c1O (stereo unspecified)	Pf growth 48h inconclusive, HCV inhibitor 2.51µM
O=C(O)CCC(=O)c1ccc[nH]1	none (no result: AMA1-RON2 inh, Pf growth 48h, HCV inhibitor, Pf growth 96h, SARS PLpro yeast)
CCOCCOC(=O)CCSc1n[nH]c(=O)[nH]c1=O	Pf growth 96h 10.4µM
CCOc1ccc(C2=Nn3c(nnc3-c3ccc(OC)cc3)SC2)cc1	Pf growth 48h 15µM, HCV inhibitor inconclusive, Pf growth 96h inconclusive
Cc1nnc(SCc2nc3ccccc3c(=O)n2-c2ccccc2Cl)n1N	none
O=C(OCc1cc([N+](=O)[O-])cc2c1OCOC2)c1ccccn1	none
N=C1c2ccccc2CN1NC(=O)CC12CC3CC(CC(C3)C1)C2	Pf growth 48h inconclusive, Pf growth 96h 1.9µM
CCc1cc(C(=O)OC)c(NC(=O)c2ccoc2C)s1	Pf growth 48h inconclusive, HCV inhibitor 10µM, Pf growth 96h inconclusive
COC(=O)C1=C(C)N(Cc2ccccc2)C(=NCc2cccc(C(F)(F)F)c2)N[C@H]1c1cccc(C(F)(F)F)c1	Pf growth 48h inconclusive
CC1([N+](=O)[O-])COC2(CCCCC2)OC1	none (no result: Pf growth 48h, Pf growth 96h, NS1 function inh, SARS PLpro yeast)
CN1CCN(CCCNC(=O)c2cc3c(-c4ccc(Cl)cc4)nn(C)c3s2)CC1	HCV inhibitor inconclusive, Pf growth 96h inconclusive (no result: Pf growth 48h)
Cc1cc(C)nc(N2Cc3ccccc3C2=N)n1	Pf growth 48h 15µM, Pf growth 96h inconclusive
Cc1nnc(SCC(=O)N2CC(=O)Nc3ccccc32)s1	none (no result: NS1 function inh)
Cc1ccc(F)c(C2C3C=CCC(c4cccc(-c5ccc(N(C)C)cc5)c4)C3C(=O)N2Cc2ccccc2)c1 (stereo unspecified)	AMA1-RON2 inh inconclusive, Pf growth 48h 2.9µM, Pf growth 96h 2.9µM, NS1 function inh inconclusive
CCOC(=O)C1(C)CCCN(C(=O)c2c(F)cccc2F)C1 (stereo unspecified)	none (no result: Pf growth 48h, HCV inhibitor, Pf growth 96h, NS1 function inh, SARS PLpro yeast)
CC(C#N)(NC(=O)CN1CCN(S(=O)(=O)c2cccc(F)c2)CC1)C1CC1 (stereo unspecified)	none (no result: Pf growth 48h, HCV inhibitor, Pf growth 96h, NS1 function inh, SARS PLpro yeast)
CC(C)NC(=S)N/N=C/C1=CCC2CC1C2(C)C (stereo unspecified)	Pf growth 48h 13.1µM, HCV inhibitor inconclusive, Pf growth 96h inconclusive
CCCN(CC(=O)Nc1ccccc1OC)C(=O)c1ccc(=O)[nH]c1	none
O=c1c2ccccc2nc(CSc2nnnn2-c2ccccc2)n1-c1ccccc1Cl	Pf growth 48h inconclusive, HCV inhibitor inconclusive, Pf growth 96h 11.7µM
C[C@@H]1C[C@H](Nc2ccccc2)c2ccccc2N1C(=O)c1cccnc1	HCV inhibitor inconclusive
CCCCn1c(N)c(N(CCOC)C(=O)c2ccc(-c3ccc(C(C)=O)cc3)o2)c(=O)[nH]c1=O	Pf growth 48h inconclusive, Pf growth 96h inconclusive (no result: NS1 function inh)
O=C(CC(c1ccccc1)c1ccccc1)NCCOCc1ccccc1	Pf growth 96h inconclusive
Cc1ccc2nc(NC(=O)C3CCCN(S(=O)(=O)c4cccc5nsnc45)C3)sc2c1 (stereo unspecified)	Pf growth 48h 10.4µM, HCV inhibitor 11.2µM, Pf growth 96h inconclusive
CCCS(=O)(=O)c1c(S(=O)(=O)CCC)c2ccc(C(N)=O)cn2c1C(=O)c1ccccc1	none
NC(N)=NC(N)=Nc1ccc(SC(F)(F)F)cc1	Pf growth 48h 14.7µM, HCV inhibitor 11.2µM, Pf growth 96h 3.29µM
O=C(OCCCOC(=O)c1ccc(O)cc1)c1ccc(O)cc1	Pf growth 96h inconclusive
COC(=O)C1=C(C)N(Cc2ccccc2)C(=NCCc2c[nH]c3ccccc23)N[C@H]1c1cccc(C(F)(F)F)c1	Pf growth 48h inconclusive, HCV inhibitor inconclusive, Pf growth 96h 13µM
Cc1ccc(-c2cccc(C3CC=CC4C3C(=O)N(Cc3ccccc3)C4c3ccc4ccccc4c3)c2)cc1 (stereo unspecified)	Pf growth 48h inconclusive, Pf growth 96h inconclusive
CCCCCCNC(=O)CC(c1ccccc1)c1cc(Br)ccc1O (stereo unspecified)	Pf growth 48h 11.7µM, HCV inhibitor inconclusive, Pf growth 96h inconclusive
CC(=O)NC12CC3CC(C1)CC(C(=O)N1CCN(c4ncccn4)CC1)(C3)C2	none (no result: Pf growth 48h, Pf growth 96h, NS1 function inh, SARS PLpro yeast)
O=C(NCc1ccccc1)c1ccccc1	none (no result: Pf growth 48h, Pf growth 96h, NS1 function inh, SARS PLpro yeast)
O=C1Nc2cc(Cl)cnc2N2CCCC12 (stereo unspecified)	HCV inhibitor inconclusive, Pf growth 96h 4.15µM
COc1ccc(C)cc1NCc1cc(=O)oc2cc(-c3ccccc3)c(O)cc12	Pf growth 48h 1.47µM, HCV inhibitor inconclusive, Pf growth 96h 1.04µM
N#Cc1ccccc1S(=O)(=O)Nc1ccc2c(c1)C(=O)OC2	none
CC1COCC(C)N1C(=O)c1cccnc1 (stereo unspecified)	none (no result: Pf growth 48h, HCV inhibitor, Pf growth 96h, NS1 function inh, SARS PLpro yeast)
COc1ccc(OC)c(-c2nnc3n2N=C(c2ccc(OC)c(OC)c2)CS3)c1	Pf growth 48h 5.9µM, Pf growth 96h 3.3µM (no result: AMA1-RON2 inh, HCV inhibitor, NS1 function inh)
COc1cccc(C(=O)Nc2cc3c(cc2N2CCCC2)n(C)c(=O)n3C)c1	HCV inhibitor inconclusive, Pf growth 96h 11.7µM
O=C(Nc1ncn[nH]1)c1cccc(S(=O)(=O)N2CCOCC2)c1	none
CC1CCCCN1C(=O)C(Cc1ccccc1)N1C(=O)C2CCCCC2C1=O (stereo unspecified)	Pf growth 96h 13µM
COC(=O)c1sccc1NC(=O)c1ccc(C(C)C)cc1	Pf growth 96h 10µM
COc1ccc(CN2CSC(=S)N(Cc3ccccc3)C2)cc1	HCV inhibitor inconclusive
CCOC(=O)c1ccc(N(CC(=O)NC2CCCC2)C(=O)CNC(=O)c2ccco2)cc1	Pf growth 48h 9.28µM
CC(C)NC(=O)CN(C(=O)CCC(=O)Nc1nccs1)c1ccc2c(c1)OCO2	Pf growth 96h 13.1µM
Cn1c(=O)n(C)c2cc(N3CCCC3)c(NC(=O)c3cccc(F)c3)cc21	HCV inhibitor inconclusive, Pf growth 96h inconclusive
O=C(OCc1cc([N+](=O)[O-])cc2c1OCOC2)c1cccnc1SC(F)F	Pf growth 48h inconclusive, HCV inhibitor 1µM (no result: NS1 function inh)
C=CCn1c(COc2cccc(C)c2)nnc1SCn1nnc2ccccc2c1=O	none
FC(F)(F)c1ccc2c(c1)ncn2C1CCN(Cc2nnnn2C2CCCCC2)CC1	Pf growth 48h 4.15µM, HCV inhibitor inconclusive
CC(COc1ccc(/C=C/c2ccccc2)cc1)[N+](C)(C)C (stereo unspecified)	Pf growth 48h 1.3µM, Pf growth 96h 0.93µM (no result: SARS PLpro yeast)
Cc1cccn2c(CNCC3(c4ccccc4)CCCC3)c(C(=O)N3CCOCC3)nc12	Pf growth 48h inconclusive
CC1(C(=O)Nc2cccc(C#N)c2)CCN1C(=O)C/C=C/c1ccccc1 (stereo unspecified)	none (no result: Pf growth 48h, HCV inhibitor, Pf growth 96h, NS1 function inh, SARS PLpro yeast)
Cc1nc(N2CCCCC2)sc1C(=O)c1cccc([N+](=O)[O-])c1	AMA1-RON2 inh inconclusive, Pf growth 48h inconclusive, HCV inhibitor inconclusive
CN(C)c1ccc(CNC(=O)CCS(=O)(=O)c2ccc3c(c2)oc(=O)n3C)cc1	Pf growth 48h inconclusive
COc1ccc(OC)c(N2Cc3ccccc3C2)c1	Pf growth 48h 5.9µM, HCV inhibitor inconclusive, Pf growth 96h 12µM, NS1 function inh inconclusive
Cc1ccc(C)c(-n2nnnc2Sc2nnnn2-c2ccccc2)c1	HCV inhibitor 11.2µM (no result: Pf growth 48h)
